In PubChem BioAssay:
Activity calls are given as the source filed them.

Legend:
[1] = compounds binding Alexa647 anti-His antibody – biochemical, small-molecule microarray, 635 nm fluorescence, artefact control for SMM control protein annotation, primary screen (AID 1128); settings: higher = more signal;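 further: score merges feature fluorescence with signal-to-noise for each printed compound spot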
[2] = test system: Human papillomavirus type 1a E7 protein (residues 1-88); experiment: HPV1a E7 small-molecule binders, primary screen, biochemical, small-molecule microarray, residues 1-88, 635 nm (AID 1129); settings: small-molecule microarray binding, fluorescence 635 nm; higher = more signal
[3] = biological target: Focal adhesion kinase 1 (Homo sapiens) (UniProt Q05397); experiment: PTK2 protein binding on printed compound slides – biochemical, small-molecule microarray, 635/667 nm fluorescence, BSA, DTT, primary screen (AID 1130); settings: 635 nm fluorescence, higher = more signal;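 further: composite of spot emission at 667 nm and signal to noise over triplicate slides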
Focal adhesion kinase 1 (Homo sapiens), sequence (Q05397 whole entry, looked up): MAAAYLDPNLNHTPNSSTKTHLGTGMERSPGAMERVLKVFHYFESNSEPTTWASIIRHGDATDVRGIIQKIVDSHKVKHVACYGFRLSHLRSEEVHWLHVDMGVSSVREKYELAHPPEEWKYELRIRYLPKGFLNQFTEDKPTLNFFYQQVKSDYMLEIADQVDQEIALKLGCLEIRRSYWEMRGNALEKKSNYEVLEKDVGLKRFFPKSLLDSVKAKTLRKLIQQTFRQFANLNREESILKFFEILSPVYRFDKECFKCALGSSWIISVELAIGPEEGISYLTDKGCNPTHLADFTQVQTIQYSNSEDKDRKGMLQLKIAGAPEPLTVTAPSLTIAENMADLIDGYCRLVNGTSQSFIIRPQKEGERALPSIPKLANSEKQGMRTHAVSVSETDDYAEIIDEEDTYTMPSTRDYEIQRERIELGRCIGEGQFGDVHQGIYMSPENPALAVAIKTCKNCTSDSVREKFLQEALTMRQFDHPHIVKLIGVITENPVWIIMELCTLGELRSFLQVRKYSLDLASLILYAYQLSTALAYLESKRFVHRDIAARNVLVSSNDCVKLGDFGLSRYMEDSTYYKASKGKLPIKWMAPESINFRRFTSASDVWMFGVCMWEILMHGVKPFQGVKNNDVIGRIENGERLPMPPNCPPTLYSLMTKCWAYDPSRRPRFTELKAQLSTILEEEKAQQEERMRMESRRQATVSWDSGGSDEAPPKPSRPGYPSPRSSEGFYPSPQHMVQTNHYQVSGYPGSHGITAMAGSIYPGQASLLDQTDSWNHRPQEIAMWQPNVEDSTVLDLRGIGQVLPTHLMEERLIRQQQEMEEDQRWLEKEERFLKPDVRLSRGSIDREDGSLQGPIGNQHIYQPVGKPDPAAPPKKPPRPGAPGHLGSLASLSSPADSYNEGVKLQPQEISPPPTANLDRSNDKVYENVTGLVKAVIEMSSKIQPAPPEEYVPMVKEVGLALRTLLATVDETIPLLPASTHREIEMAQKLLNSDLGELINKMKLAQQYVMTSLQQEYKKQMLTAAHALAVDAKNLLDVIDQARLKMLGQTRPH

[4] = test system: Fibrinogen (Alexa647-labelled); experiment: Alexa647-fibrinogen binding to printed small molecules – biochemical, small-molecule microarray, 635/667 nm fluorescence, artefact control for SMM control-protein annotation, profiling panel (AID 1131); settings: fibrinogen-A647 binding fluorescence, higher = more signal;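 further: z-score merges 667 nm fluorescence with per-spot signal-to-noise over triplicate slides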
[5] = biological target: Follistatin (Homo sapiens) (UniProt P19883); experiment: FST protein binding to printed compounds – biochemical, small-molecule microarray, 635/667 nm fluorescence, primary screen (AID 1132); settings: 635 nm fluorescence, higher = more signal
Follistatin (Homo sapiens), sequence (P19883 whole entry, looked up): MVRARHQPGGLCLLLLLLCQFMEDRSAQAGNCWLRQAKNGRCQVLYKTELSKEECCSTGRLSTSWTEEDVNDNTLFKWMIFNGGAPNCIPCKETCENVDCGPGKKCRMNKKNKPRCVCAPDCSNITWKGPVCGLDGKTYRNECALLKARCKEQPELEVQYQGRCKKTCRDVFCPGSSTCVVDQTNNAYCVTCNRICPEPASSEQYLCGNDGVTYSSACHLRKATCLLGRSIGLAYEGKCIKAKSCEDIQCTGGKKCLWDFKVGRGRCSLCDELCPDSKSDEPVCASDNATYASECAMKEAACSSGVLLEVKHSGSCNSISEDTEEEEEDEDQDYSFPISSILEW

[6] = biological target: Fibroblast growth factor 2 (Homo sapiens) (UniProt P09038); experiment: basic fibroblast growth factor binding to printed compounds – biochemical, small-molecule microarray, 635/667 nm fluorescence, primary screen (AID 1133); settings: FGF2, fluorescence 635/667, higher = more signal
Fibroblast growth factor 2 (Homo sapiens), sequence (P09038 whole entry, looked up): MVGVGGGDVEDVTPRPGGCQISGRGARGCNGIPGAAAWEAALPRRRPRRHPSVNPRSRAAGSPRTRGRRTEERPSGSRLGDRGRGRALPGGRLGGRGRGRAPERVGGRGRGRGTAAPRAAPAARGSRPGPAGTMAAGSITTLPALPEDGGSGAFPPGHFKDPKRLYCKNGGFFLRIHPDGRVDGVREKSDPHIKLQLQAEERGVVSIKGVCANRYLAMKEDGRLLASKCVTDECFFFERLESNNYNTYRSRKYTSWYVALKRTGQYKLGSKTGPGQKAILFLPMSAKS

[7] = JC-1 mitochondrial potential readout, lung cancer cells – cell-based, A549, JC-1 fluorescence, basal, 24 h, 100 nL, profiling panel (AID 1138); settings: higher = more signal;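 further: A549 lung adenocarcinoma cells under basal conditions with no added stimulus; test concentration not given here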
Lefty1 = Lefty1 protein binding to printed compounds – biochemical, small-molecule microarray, 635/667 nm fluorescence, primary screen (AID 1139); settings: fluorescence 635/667, higher = more signal
[8] = test system: wheat germ agglutinin (Triticum aestivum), Alexa647-labelled; experiment: Alexa647-WGA lectin binding to printed small molecules – biochemical, small-molecule microarray, 635/667 nm fluorescence, artefact control for SMM control-protein annotation, profiling panel (AID 1140); settings: WGA-A647 binding, 635 nm fluorescence, higher = more signal;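 further: score merges 667 nm feature emission with signal to noise over triplicate slides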
[9] = biological target: Luciferin 4-monooxygenase (Photinus pyralis) (UniProt P08659); experiment: inhibition of purified Photinus pyralis luciferase – biochemical, luminescence, purified enzyme, 2006 set, primary screen (AID 1141); settings: purified firefly luciferase, SteadyGlo luminescence, 30 min; higher = more signal, called active from +8 up or from −8 down;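 further: cell-free assay with purified firefly luciferase at 100 ng per well in PBS; test concentration not given here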
Luciferin 4-monooxygenase (Photinus pyralis), sequence (P08659 whole entry, looked up): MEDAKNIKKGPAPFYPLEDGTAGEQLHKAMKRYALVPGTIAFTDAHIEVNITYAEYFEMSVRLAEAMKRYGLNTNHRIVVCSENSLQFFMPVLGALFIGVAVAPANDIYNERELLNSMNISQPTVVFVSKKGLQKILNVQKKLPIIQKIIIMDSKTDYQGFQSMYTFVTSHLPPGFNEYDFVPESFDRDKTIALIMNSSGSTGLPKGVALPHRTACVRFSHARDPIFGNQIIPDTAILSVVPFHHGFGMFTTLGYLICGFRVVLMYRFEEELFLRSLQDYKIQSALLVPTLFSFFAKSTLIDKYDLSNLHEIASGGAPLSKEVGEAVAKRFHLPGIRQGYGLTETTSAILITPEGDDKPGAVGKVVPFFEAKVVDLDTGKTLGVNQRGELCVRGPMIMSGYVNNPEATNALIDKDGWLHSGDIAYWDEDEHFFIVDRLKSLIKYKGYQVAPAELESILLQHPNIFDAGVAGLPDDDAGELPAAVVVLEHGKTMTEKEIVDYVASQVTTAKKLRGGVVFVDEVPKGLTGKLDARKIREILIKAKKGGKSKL

In the case of `O=C1[C@H]2[C@H]3[C@H](O)[C@H](O)CC(=NO[C@@H]4O[C@H](CO)[C@@H](O)[C@H](O)[C@H]4O)[C@H]3CC[C@H]2C(=O)N1Cc1ccc2c(c1)OCO2`, the composite z-score [1] is reported as 1.01, the composite z-score [2] is reported as -0.186 and the composite z-score [3] is reported as 0.0254. For the same molecule, the composite z-score [4] was 0.762, the composite z-score [5] was -0.164 and the composite z-score [6] was -0.654. The z-score [7] was 0.531, the composite z-score (Lefty1) was 0.515 and the composite z-score [8] was -0.205. The z-score [9] was 0.654 (inactive).
`O=C1[C@H]2[C@H]3[C@H](O)[C@H](O)CC(=NOCc4ccccc4)[C@H]3CC[C@H]2C(=O)N1c1cccc(Oc2ccccc2)c1` showed a composite z-score [1] of 0.623, a composite z-score [2] of 1.09 and a composite z-score [3] of 0.333. The composite z-score [4] was 0.796, the composite z-score [5] was 0.663 and the composite z-score [6] was 1.23. The z-score [7] was 0.12, the composite z-score (Lefty1) was 0.772 and the composite z-score [8] was 0.623. The z-score [9] was 0.549 (inactive).
`C/C=C\[C@@H](NCc1ccccc1Br)[C@@H](O)Cc1ccccc1` showed a composite z-score [1] of -0.13, a composite z-score [2] of -0.469 and a composite z-score [3] of -0.119. For the same molecule, the composite z-score [4] was -0.641, the composite z-score [5] was -0.604 and the composite z-score [6] was -1.4. For the same molecule, the z-score [7] was -1.4, the composite z-score (Lefty1) was -0.972 and the composite z-score [8] was -0.819. The z-score [9] was 0.979 (inactive).
Work on `CCN1C(=O)[C@H]2[C@H]3[C@H](O)C=CC(=O)[C@@H]3CC[C@H]2C1=O` yielded a composite z-score [1] of 0.635, a composite z-score [2] of 0.936 and a composite z-score [3] of 0.0565. The composite z-score [4] was 0.677, the composite z-score [5] was 0.307 and the composite z-score [6] was 0.731. For the same molecule, the z-score [7] was -0.774, the composite z-score (Lefty1) was 0.514 and the composite z-score [8] was 0.295. For the same molecule, the z-score [9] was -0.605 (inactive).
Molecule `Cc1cc(C)c(-c2cc([C@H](C)ON=C3[C@H]4CCn5c(=O)n(-c6ccccc6)c(=O)n5[C@H]4[C@H](O)[C@@H]4O[C@H]34)on2)c(C)c1` has a composite z-score [1] of -0.286, a composite z-score [2] of 0.748 and a composite z-score [3] of 0.422. It also gave a composite z-score [4] of 0.382, a composite z-score [5] of 0.692 and a composite z-score [6] of 0.627. It also gave a z-score [7] of 1.32, a composite z-score (Lefty1) of 0.652 and a composite z-score [8] of -0.0095. For the same molecule, the z-score [9] was 0.154 (inactive).
With `C=C(CCCC)C(=O)CC[C@@H](OC(C)=O)c1cccc(OCCO)c1` the composite z-score [1] was 0.936, the composite z-score [2] was -0.864 and the composite z-score [3] was -0.0296. The composite z-score [4] was -0.75, the composite z-score [5] was 1.3 and the composite z-score [6] was 0.829. The z-score [7] was -0.497, the composite z-score (Lefty1) was 0.932 and the composite z-score [8] was -1.1. The z-score [9] was -0.879 (inactive).
Work on `CCOC(=O)C1=CCC(c2cc3ccccc3[nH]2)NC1` (stereo not given) yielded a composite z-score [1] of 0.693, a composite z-score [2] of 1.13 and a composite z-score [3] of 1.22. It also gave a composite z-score [4] of -0.288, a composite z-score [5] of 1.12 and a composite z-score [6] of -0.356. It also gave a z-score [7] of 0.642, a composite z-score (Lefty1) of -0.439 and a composite z-score [8] of 1.06. For the same molecule, the z-score [9] was -3.19 (inactive).
`O=C(NN=C1C[C@@H](O)[C@@H](O)[C@@H]2[C@@H]3C(=O)N(c4cccc(Oc5ccccc5)c4)C(=O)[C@@H]3CC[C@H]12)OCc1ccccc1` showed a composite z-score [1] of 1.22, a composite z-score [2] of 0.116 and a composite z-score [3] of -0.294. It also gave a composite z-score [4] of 0.906, a composite z-score [5] of 0.165 and a composite z-score [6] of 0.237. For the same molecule, the z-score [7] was -1.25, the composite z-score (Lefty1) was 0.168 and the composite z-score [8] was 0.557. The z-score [9] was 1.26 (inactive).
Molecule `COc1ccc(O[C@H]2C=C[C@@H](c3ccccc3)O[C@@H]2COC(=O)CCC(C)=NO[C@H](C)c2cn([C@@H]3COC[C@H]3O)nn2)cc1` has a composite z-score [1] of 1, a composite z-score [2] of 0.225 and a composite z-score [3] of 0.149. For the same molecule, the composite z-score [4] was 0.517, the composite z-score [5] was 0.368 and the composite z-score [6] was 0.459. For the same molecule, the z-score [7] was -1.56, the composite z-score (Lefty1) was 0.701 and the composite z-score [8] was -0.151. For the same molecule, the z-score [9] was 0.884 (inactive).
`COC(=O)[C@@H]1CC[C@H](C)[C@@H](c2ccc(C)cc2)N1C(=O)c1ccc(C=NOC(C)CN2CCCCc3nc(C)c(C)cc32)cc1` (stereo not given in full) showed a composite z-score [1] of 0.444, a composite z-score [2] of -0.732 and a composite z-score [3] of 0.0369. For the same molecule, the composite z-score [4] was 0.469, the composite z-score [5] was 0.114 and the composite z-score [6] was 0.222. It also gave a z-score [7] of 2.32, a composite z-score (Lefty1) of 0.847 and a composite z-score [8] of 0.0329. The z-score [9] was 0.662 (inactive).
`CC(C)[C@H](NC(=O)OC(C)(C)C)[C@@H](O)CC(=O)OC(C)(C)C` gave a composite z-score [1] of -0.105, a composite z-score [2] of -1.47 and a composite z-score [3] of -0.563. For the same molecule, the composite z-score [4] was -0.808, the composite z-score [5] was -0.275 and the composite z-score [6] was -0.394. The z-score [7] was -1.25, the composite z-score (Lefty1) was 0.123 and the composite z-score [8] was -0.339. For the same molecule, the z-score [9] was -0.0331 (inactive).
In the case of `CCCCCN1CC=CC23O[C@@H]4C=CCOC(=O)[C@@H]4[C@H]2C(=O)N(C(CO)C(C)C)[C@@H]3C1=O` (stereo not given in full), the composite z-score [1] is reported as 0.373, the composite z-score [2] is reported as -1.02 and the composite z-score [3] is reported as -0.565. For the same molecule, the composite z-score [4] was -0.217, the composite z-score [5] was 0.142 and the composite z-score [6] was -0.533. For the same molecule, the z-score [7] was -0.348, the composite z-score (Lefty1) was 0.0028 and the composite z-score [8] was -0.521. The z-score [9] was 0.281 (inactive).
`COCCCNC(=O)[C@@]1(C)c2ccccc2C(=O)N(Cc2ccc(OC(F)(F)F)cc2)[C@H]1c1ccc(CO)cc1` gave a composite z-score [1] of -0.95, a composite z-score [2] of -1.52 and a composite z-score [3] of -0.253. It also gave a composite z-score [4] of -1.75, a composite z-score [5] of -0.0328 and a composite z-score [6] of -0.553. It also gave a z-score [7] of 0.332, a composite z-score (Lefty1) of -1.02 and a composite z-score [8] of -1.18. The z-score [9] was -0.159 (inactive).
Work on `CCOC(=O)[C@H](Cc1ccccc1)NC(=O)CCC1CC(OC(=O)NCc2ccc3c(c2)OCO3)CC2(CCCC(COC(=O)NCC(c3ccccc3)c3ccccc3)O2)O1` (stereo not given in full) yielded a composite z-score [1] of 0.98, a composite z-score [2] of 1.2 and a composite z-score [3] of 0.231. The composite z-score [4] was 0.0058, the composite z-score [5] was 0.83 and the composite z-score [6] was 0.555. It also gave a z-score [7] of 0.803, a composite z-score (Lefty1) of 0.579 and a composite z-score [8] of 0.477. For the same molecule, the z-score [9] was 0.635 (inactive).
In the case of `CC1(C)OCC(C(O)C2=CCCCC2=O)CO1` (stereo not given), the composite z-score [1] is reported as 0.485, the composite z-score [2] is reported as 0.279 and the composite z-score [3] is reported as 0.0102. The composite z-score [4] was 0.945, the composite z-score [5] was 0.97 and the composite z-score [6] was 0.938. It also gave a z-score [7] of -0.867, a composite z-score (Lefty1) of 1.33 and a composite z-score [8] of 0.731. The z-score [9] was 0.114 (inactive).
For `CO[C@H]1COC(=O)[C@@H]2CCCN2C(=O)CC=C[C@@H](C)[C@H](OC)COC(=O)CC=C[C@@H]1C`, the composite z-score [1] was -0.287, the composite z-score [2] was -0.52 and the composite z-score [3] was -0.0405. It also gave a composite z-score [4] of -0.624, a composite z-score [5] of 1.36 and a composite z-score [6] of 1.21. For the same molecule, the z-score [7] was 1.59, the composite z-score (Lefty1) was 1.62 and the composite z-score [8] was -0.705. For the same molecule, the z-score [9] was -1.87 (inactive).
Work on `COC(=O)[C@@]1(Cc2ccc(F)cc2)[C@@H]2C(=CC(=O)[C@H]2CC(=O)C(=O)N(C)C)CN1C(=O)c1ccccc1` yielded a composite z-score [1] of 2.36, a composite z-score [2] of 1.26 and a composite z-score [3] of 1.09. The composite z-score [4] was 0.981, the composite z-score [5] was 0.635 and the composite z-score [6] was -0.54. The z-score [7] was 0.589, the composite z-score (Lefty1) was -0.421 and the composite z-score [8] was 0.847. The z-score [9] was 1.24 (inactive).
